Our source for the relative cell viability values is the supplement of paper PMC7184167.

Molecules are shown by their SMILES. Structures can show the parent of a compound that is named as a salt.

For this experiment, the system named is replication-induced senescent mouse newborn dermal fibroblasts (NBF). The experiment can be described thus: relative cell viability of senescent cells (fraction); higher = less killing of senescent cells. To be noted: 1 µM; 3 days. The procedure:
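Replication-induced senescent newborn mouse skin fibroblasts (NBFs) in 24-well plates were treated with a Selleck FDA-approved drug library at 1 µM for 3 days.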
`CC(=O)O[C@H]1C[C@@H]2CC[C@@H]3[C@H](CC[C@@]4(C)[C@H]3C[C@H]([N+]3(C)CCCCC3)[C@@H]4OC(C)=O)[C@@]2(C)C[C@@H]1N1CCCCC1` [Vecuronium Bromide] came in with a relative cell viability of 1.08. `C=CCNC1=C2C[C@@H](C)C[C@H](OC)[C@H](O)[C@@H](C)/C=C(\C)[C@H](OC(N)=O)[C@@H](OC)/C=C\C=C(/C)C(=O)NC(=CC1=O)C2=O` [Tanespimycin (17-AAG)]: the relative cell viability is 0.966. The same measure for `O=C(c1ccccc1)c1ccc2n1CCC2C(=O)O` (configuration not stated) [Ketorolac]: 0.977; for `COC(=O)C1=C(C)NC(C)=C(C(=O)OCC(C)C)C1c1ccccc1[N+](=O)[O-]` (configuration not stated) [Nisoldipine]: 1.12. As to `CO[C@H]1C[C@@H]2CC[C@@H](C)[C@@](O)(O2)C(=O)C(=O)N2CCCC[C@H]2C(=O)O[C@H]([C@H](C)C[C@@H]2CC[C@@H](OC(=O)C(C)(CO)CO)[C@H](OC)C2)CC(=O)[C@H](C)/C=C(\C)[C@@H](O)[C@@H](OC)C(=O)[C@H](C)C[C@H](C)/C=C/C=C/C=C/1C`, the relative cell viability amounted to 0.603. Molecule `COc1ccc(-n2nc(C(N)=O)c3c2C(=O)N(c2ccc(N4CCCCC4=O)cc2)CC3)cc1` [Apixaban] displayed a relative cell viability of 0.89. To `CN1C(C(=O)Nc2ccccn2)=C(O)c2ccccc2S1(=O)=O` [Piroxicam] belongs 0.562. To `C=CC[N+]1([C@H]2C[C@H]3[C@@H]4CC[C@H]5C[C@H](O)[C@@H](N6CCOCC6)C[C@]5(C)[C@H]4CC[C@]3(C)[C@H]2OC(C)=O)CCCC1` [Rocuronium Bromide] belongs 0.939; to `COc1cc2nccc(Oc3ccc(NC(=O)NC4CC4)c(Cl)c3)c2cc1C(N)=O` [Lenvatinib (E7080)], 0.123.

The molecule `CO[C@H]1/C=C/O[C@@]2(C)Oc3c(C)c(O)c4c(O)c(c5c(nc6cc(C)ccn65)c4c3C2=O)NC(=O)/C(C)=C\C=C\[C@H](C)[C@H](O)[C@@H](C)[C@@H](O)[C@@H](C)[C@H](OC(C)=O)[C@@H]1C` [Rifaximin] returned a relative cell viability of 0.971. Turning to `O=NN(CCCl)C(=O)NC1CCCCC1` [Lomustine], the relative cell viability is 1.02.

As to `COC(=O)[C@H](c1ccccc1Cl)N1CCc2sccc2C1` [Clopidogrel], the relative cell viability came to 0.983. In the case of `CO/N=C(\C(=O)N[C@@H]1C(=O)N2C(C(=O)OCOC(=O)C(C)(C)C)=C(/C=C\c3scnc3C)CS[C@H]12)c1csc(N)n1` [Cefditoren Pivoxil], the relative cell viability is 0.949. `c1ccc2[nH]c(-c3cscn3)nc2c1` [Thiabendazole] returned a relative cell viability of 1.03. As to `CN(C)CCOC(c1ccccc1)c1ccccc1` [Diphenhydramine HCl], the relative cell viability is 1.14.

In turn, `Oc1ccc(/C=C/c2cc(O)cc(O)c2)cc1` [Resveratrol] showed a relative cell viability of 1.02. `Cc1nc(C(=O)NCC(=O)O)c(O)c2ccc(Oc3ccccc3)cc12` [Roxadustat (FG-4592)] displayed a relative cell viability of 1.03.

Turning to `COC(=O)N[C@H](C(=O)N[C@@H](Cc1ccccc1)[C@@H](O)CN(Cc1ccc(-c2ccccn2)cc1)NC(=O)[C@@H](NC(=O)OC)C(C)(C)C)C(C)(C)C` [Atazanavir Sulfate], the relative cell viability came to 0.988. Molecule `CCCC(CCC)C(=O)O` [Valproic acid sodium salt (Sodium valproate)] returned a relative cell viability of 1.11. Take `CC1(C)O[C@@H]2[C@@H](CO[C@@]3(COS(N)(=O)=O)OC(C)(C)O[C@@H]23)O1` [Topiramate]: the relative cell viability came out at 0.921. With `CC(C)Cc1ccc(C(C)C(=O)O)cc1` (configuration not stated) [Ibuprofen], the relative cell viability was found to be 0.765. To `OCCOCCN1CCN(C2=Nc3ccccc3Sc3ccccc32)CC1` [Quetiapine Fumarate] belongs 1.13; to `C[C@H](CCC(=O)O)[C@H]1CC[C@H]2[C@@H]3[C@H](O)C[C@@H]4C[C@H](O)CC[C@]4(C)[C@H]3CC[C@]12C` [Chenodeoxycholic Acid], 1.06.

Molecule `CCC[C@H](NC(=O)[C@@H]1[C@H]2CCC[C@H]2CN1C(=O)[C@@H](NC(=O)[C@@H](NC(=O)c1cnccn1)C1CCCCC1)C(C)(C)C)C(=O)C(=O)NC1CC1` [Telaprevir (VX-950)] displayed a relative cell viability of 0.411. `CC(C)OC(=O)OCOP(=O)(CO[C@H](C)Cn1cnc2c(N)ncnc21)OCOC(=O)OC(C)C` [Tenofovir Disoproxil Fumarate]: the relative cell viability came to 0.84. To `CCCCC1C(=O)N(c2ccccc2)N(c2ccccc2)C1=O` [Phenylbutazone] belongs 0.899; to `Cc1ccc(NC(=O)C2(c3ccc4c(c3)OC(F)(F)O4)CC2)nc1-c1cccc(C(=O)O)c1` [VX-809 (Lumacaftor)], 0.838.
